Screening results: PubChem BioAssay, several laboratories
In the library only some 12% were active in any assay of this set; here they are far more common.
L major viab = Leishmania major promastigote growth inhibition, primary screen | Leishmania major promastigotes, resazurin fluorescence viability | hit rate 9% among 200,000 | inhibition, % at 10 µM; in the data active means inhibition above about 50%;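 further: promastigotes grown with compound for 44 hours at 28 °C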
Calpain2 inh = inhibitors of pig calpain II, primary screen, biochemical, fluorogenic peptide substrate, 1536-well; purified calpain II, 30 min; inhibition, % at 16 µM; hit rate 0.37% among 220,000;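 active means inhibition above about 50%, limit read from the data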
ROMK mod = ROMK potassium channel modulators, primary screen, cell-based, thallium flux, MLSMR library; ATP-sensitive inward rectifier potassium channel 1 (Homo sapiens), P48048; B-score at 10 µM; hit rate 2% among 130,000; Tet-inducible ROMK, thallium flux fluorescence; actives lie on both sides;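 active means signal ratio slope over the read window, or its plate-corrected B-score, at least 3 SD from the plate mean, either direction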;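 further: B-score of the F/F0 ratio slope over 7 to 12 s after thallium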
WT yeast gro inh = growth inhibition of WT strain, primary screen, mitochondrial fusion inhibitor project, WT and mutant strains, chemical genetic; mitochondrial fusion phenotypic screen; inhibition, % at 10 µM; hit rate 2.1% among 190,000; AID 1362, 2008; in the data active means inhibition above about 58%; tested in S. cerevisiae
KCC2 mod = KCC2 cotransporter modulators, thallium flux, primary screen, cell-based, HEK293 KCC2, FluoZin-2 fluorescence, MLSMR | AID 1456, 2008 | B-score of Tl+ flux slope (higher = more flux/activation; lower = inhibition) at 10 µM | hit rate 2.2% among 190,000 | KCC2 cells, thallium flux FluoZin-2 fluorescence | Solute carrier family 12 member 5 (Homo sapiens), Q9H2X9;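 active means thallium flux slope and its plate-corrected score both differing from the plate sample mean at a set confidence after two filtering rounds, in either direction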;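 further: slope of fluorescence scaled to starting intensity during 10 to 20 s after thallium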
Target sequence (Q9H2X9 whole entry, looked up): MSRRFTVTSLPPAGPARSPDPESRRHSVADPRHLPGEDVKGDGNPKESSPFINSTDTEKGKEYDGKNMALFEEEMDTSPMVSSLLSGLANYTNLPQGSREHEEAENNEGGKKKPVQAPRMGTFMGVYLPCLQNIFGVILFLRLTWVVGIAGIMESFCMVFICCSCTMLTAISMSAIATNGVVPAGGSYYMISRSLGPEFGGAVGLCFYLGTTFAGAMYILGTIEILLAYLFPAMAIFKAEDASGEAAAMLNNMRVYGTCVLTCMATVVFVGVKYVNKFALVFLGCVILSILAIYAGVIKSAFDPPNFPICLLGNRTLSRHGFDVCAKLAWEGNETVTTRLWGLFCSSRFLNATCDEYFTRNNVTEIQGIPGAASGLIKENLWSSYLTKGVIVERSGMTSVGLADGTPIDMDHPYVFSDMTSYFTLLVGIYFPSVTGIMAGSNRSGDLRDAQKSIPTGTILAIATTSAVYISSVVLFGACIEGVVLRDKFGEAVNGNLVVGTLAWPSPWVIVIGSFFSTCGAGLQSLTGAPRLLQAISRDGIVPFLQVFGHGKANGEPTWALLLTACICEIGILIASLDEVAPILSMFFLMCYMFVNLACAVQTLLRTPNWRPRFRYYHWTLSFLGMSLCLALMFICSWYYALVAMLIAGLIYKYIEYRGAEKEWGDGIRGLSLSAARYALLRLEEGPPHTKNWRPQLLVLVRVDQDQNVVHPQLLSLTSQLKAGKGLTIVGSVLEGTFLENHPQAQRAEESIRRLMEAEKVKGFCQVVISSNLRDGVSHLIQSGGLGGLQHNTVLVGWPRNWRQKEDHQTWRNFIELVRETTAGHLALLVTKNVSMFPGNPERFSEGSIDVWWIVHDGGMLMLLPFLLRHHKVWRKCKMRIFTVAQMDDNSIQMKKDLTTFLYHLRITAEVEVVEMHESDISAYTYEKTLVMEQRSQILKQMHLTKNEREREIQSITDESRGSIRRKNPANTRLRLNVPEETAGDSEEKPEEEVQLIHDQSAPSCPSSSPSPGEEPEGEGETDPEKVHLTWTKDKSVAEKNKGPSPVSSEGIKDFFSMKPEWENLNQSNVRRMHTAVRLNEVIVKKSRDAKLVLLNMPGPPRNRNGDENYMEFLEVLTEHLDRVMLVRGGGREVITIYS
KCC2 secondary = KCC2 modulators in sodium-free buffer, confirmation, cell-based, HEK293 KCC2, thallium flux, secondary assay. shares compounds with KCC2 mod. FluoZin2 fluorescence; stronger effect = higher value. normalised thallium flux (F/F0 slope) at 10 µM. hit rate 15% among 3,700;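 active means thallium flux slope above the same plate's solvent-only control mean plus 3 SD; inconclusive means the two replicate wells disagree; inactive means no significant difference from solvent-only control wells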
KCC2 bumet counter = thallium flux persisting under bumetanide in KCC2 cells, confirmation, counter-screen for KCC2 modulator project, cell-based, HEK293 KCC2, FluoZin2, secondary assay 3; shares compounds with KCC2 mod; normalized thallium flux at 10 µM; HEK293-KCC2 + bumetanide/ouabain; stronger effect = higher value; hit rate 49% among 3,700; AID 1714, 2009;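 active means thallium entry rate above the same plate's blocked-transporter control wells by more than 3 SD; inconclusive means the two repeat wells disagree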;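 further: raw slope of fluorescence over initial fluorescence between 10 and 20 s after thallium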
KCC2 sec2 = KCC2 modulators without ouabain present, confirmation, cell-based, HEK293 KCC2, thallium flux, FluoZin2, secondary assay 2; normalized thallium flux at 10 µM; thallium flux FluoZin2 fluorescence; actives lie on both sides; F/F0 rise rate, 10–20 s post-thallium; hit rate 23% among 3,700; shares compounds with KCC2 mod;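 active means thallium flux slope more than 3 SD above or below the plate's solvent-only control mean, mostly below; inconclusive means the two repeat wells disagreed; inactive means no significant shift from solvent-only controls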;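 further: raw slope with 0.1% DMSO as baseline and bumetanide as block control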
HEK293 Tl flux = thallium flux modulation in parental HEK cells, confirmation, counter-screen for KCC2 modulator project, cell-based, counterscreen 1; hit rate 46% among 3,700; HEK293 parental cells, thallium flux FluoZin2, ouabain; baseline-ratio fluorescence slope, 10–20 s after thallium; shares compounds with KCC2 mod; thallium flux rate (normalised fluorescence) at 10 µM;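 active means thallium flux rate significantly above the same plate's solvent-only control wells, beyond their mean plus 3 SD; inconclusive means the two replicate wells gave conflicting results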
KCC2 retest ouab = KCC2 inhibitors and activators, ouabain retest, confirmation, HEK-KCC2 cells; raw Tl+ flux slope (below DMSO = inhibition, above = activation) at 10 µM; hit rate 48% among 3,700; shares compounds with KCC2 mod; AID 1717, 2009; HEK293-KCC2, thallium flux FluoZin2 fluorescence; bidirectional: low = inhibitor, high = activator;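 active means thallium flux slope beyond 3 SD from same-plate DMSO control mean in most replicates, usually higher, sometimes lower; inconclusive means repeat tests gave conflicting results; inactive means no significant difference from controls in most replicates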;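 further: slope of initial-normalized fluorescence between seconds 10 and 20 after thallium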
HEK counter2 = native HEK Tl+ uptake effects, second counter-screen – HEK cells, counterscreen 2, counter-screen for KCC2 modulator project, confirmation; shares compounds with KCC2 mod; HEK293 parental, thallium flux FluoZin-2 fluorescence slope; thallium flux slope at 10 µM; hit rate 33% among 3,700;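 active means thallium flux slope above the same plate's solvent-control mean plus 3 SD in both duplicate wells; inconclusive means duplicate wells that disagreed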;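 further: run without ouabain in cells lacking the KCC2 cotransporter; slope of fluorescence scaled to its starting value between 10 and 20 s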
The depositor's hits bear a star; ? = inconclusive; . = no result shown.

SMILES | L major viab | Calpain2 inh | ROMK mod | WT yeast gro inh | KCC2 mod | KCC2 secondary | KCC2 bumet counter | KCC2 sec2 | HEK293 Tl flux | KCC2 retest ouab | HEK counter2
O=S(=O)(c1ccc(OCC(O)CN2CCN(c3ccccc3O)CC2)cc1)N1CCOCC1 (configuration not stated) | 4.0 | 16.2 | . | 1.7 | 0.908 | . | . | . | . | . | .
CCCCCCCN1N=C(C)C(C(=O)c2ccccc2)C1=O (configuration not stated) | -5.0 | -7.2 | 0.952 | 13.2 | 3.14* | 0.00801 | 0.0236* | ? | 0.0145* | 0.0298* | 0.0174*
CC1CCN(S(=O)(=O)c2cn(CC(=O)N3CC(C)CC(C)C3)c(=O)c3ccccc23)CC1 (configuration not stated) | 6.4 | 17.1 | -0.0548 | 5.4 | 0.0563 | . | . | . | . | . | .
COCCSc1nnc(NC(=O)C(C)(C)C)s1 | -4.8 | -16.9 | . | 6.2 | 0.846 | . | . | . | . | . | .
CCOC(=O)c1oc2cccc(O)c2c1C | -6.6 | 0.8 | -0.834 | -1.1 | . | . | . | . | . | . | .
COC(=O)c1ccccc1NC(=O)c1cn(-c2ccc(C)c(C)c2)c(=O)c2ccccc12 | 41.0 | 5.5 | -0.488 | -0.9 | -1.2 | . | . | . | . | . | .
CCCCOc1cccc(C(=O)NC(=S)Nc2cccnc2)c1 | 51.3* | 21.4 | 0.146 | 17.9 | 6.04* | 0.0129* | 0.0867* | 0.0358 | 0.0287* | 0.052* | 0.0131*
CC(Sc1nc2cc([N+](=O)[O-])ccc2n1-c1ccc(F)cc1)C(=O)NCc1ccc2c(c1)OCO2 (configuration not stated) | 9.0 | -40.0 | -0.525 | -0.7 | 9.95* | 0.00916 | 0.0146* | 0.0336 | 0.013* | 0.0273 | 0.0123*
CC(=O)Nc1ccc(S(=O)(=O)N2CCN(C(C)CCc3ccccc3)CC2)cc1 (configuration not stated) | 85.5* | -60.7 | -1.29 | 6.8 | . | 0.0163 | 0.00489 | 0.0213* | 0.00765 | 0.0138 | 0.0102
CCOC(=O)C(=O)Nc1ccc(Oc2ccccc2)cc1 | -7.2 | 11.2 | -0.432 | -11.4 | -4.01* | 0.00886 | 0.00587 | 0.0316 | 0.00694 | 0.0165* | 0.0109
COc1ccccc1-c1ccc(=O)n(CC(=O)NCc2ccc3c(c2)OCO3)n1 | -7.7 | -14.5 | . | -6.6 | -3.69* | 0.00772 | 0.00918* | 0.0319 | ? | 0.0156* | 0.0109
N#CCC(=O)NNC(=S)Nc1ccccc1C(F)(F)F | 12.5 | -11.0 | -0.272 | -4.0 | 1.02 | . | . | . | . | . | .
Oc1ccc(/C=N/N=C/c2ccc(O)cc2)cc1 | -1.1 | 22.5 | -0.0469 | 0.6 | -0.527 | . | . | . | . | . | .
Cc1oc2ccccc2c1CC(=O)NCCCN(C)C | . | -6.4 | 0.396 | . | -0.095 | . | . | . | . | . | .
COc1ccc(OC)c(NC(=O)COC(=O)Cc2ccc(-c3ccccc3)cc2)c1 | -1.2 | 33.7 | -1.12 | 33.7 | -0.908 | . | . | . | . | . | .
COc1cccc(-n2nnnc2SCC(=O)Nc2ccc(C(C)=O)cc2)c1 | 1.7 | -36.1 | 0.0755 | -12.6 | 0.462 | . | . | . | . | . | .
